High-throughput results as filed in PubChem BioAssay.
RGS16-Gao HTS = RGS16-Galphao interaction regulator (human); O15492+P09471; bead-based flow cytometry RGS16-Galphao binding, fluorescence; actives lie on both sides; binding response (% of control), % at 10 µM; actives 0.38% (n = 220,000); call rule not given here;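 note: Galphao activated by GDP with aluminum fluoride before binding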
Target sequence (O15492 whole entry, looked up): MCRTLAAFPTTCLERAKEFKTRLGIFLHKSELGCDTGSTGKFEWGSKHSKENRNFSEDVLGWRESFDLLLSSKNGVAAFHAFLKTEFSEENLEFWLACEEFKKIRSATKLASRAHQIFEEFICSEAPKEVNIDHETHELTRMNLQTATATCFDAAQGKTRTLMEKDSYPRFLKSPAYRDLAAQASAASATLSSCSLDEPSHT
Target sequence (P09471 whole entry, looked up): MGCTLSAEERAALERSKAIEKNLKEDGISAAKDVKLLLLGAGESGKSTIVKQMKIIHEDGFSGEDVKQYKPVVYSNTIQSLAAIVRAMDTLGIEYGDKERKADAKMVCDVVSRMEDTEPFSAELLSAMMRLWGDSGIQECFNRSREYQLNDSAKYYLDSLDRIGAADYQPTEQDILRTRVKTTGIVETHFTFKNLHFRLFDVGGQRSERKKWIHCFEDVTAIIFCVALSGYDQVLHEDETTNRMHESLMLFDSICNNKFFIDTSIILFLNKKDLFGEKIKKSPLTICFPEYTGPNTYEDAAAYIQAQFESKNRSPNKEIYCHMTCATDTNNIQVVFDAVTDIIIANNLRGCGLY
RGS7-Gao reg = human RGS7-Galphao interaction regulation. P09471. Multiplexed bead flow cytometry, RGS7-Galphao binding; actives lie on both sides. binding response (% of control), % at 10 µM. actives 0.35% (n = 220,000). AID 1439; in the data active = binding response below about 49% or above about 150%; inconclusive = no clear call, values can overlap the other calls; inactive = in between;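 note: fluorescent Galphao held in activated GDP-AlF4 state binding bead-coupled RGS7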
Avidin bead fluor = compound fluoresces at 488/530 nm on avidin beads. compound fluorescence 488/530 nm, flow cytometry; hits give high values. fluorescence (KMESF) at 10 µM. actives 0.38% (n = 220,000). AID 1775; in the data active = fluorescence above about 47
RGS8-Gao = human RGS8-Galphao interaction regulation; multiplexed bead flow cytometry, RGS8-Galphao binding; actives lie on both sides; response (percent of control binding), % at 10 µM; actives 0.34% (n = 220,000); in the data active = response below about 60% or above about 140%; inactive = in between;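 note: Galphao activated as the GDP aluminium fluoride complex binding bead-coupled RGS8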
RGS4-Gao reg = human RGS4-Galphao interaction regulation | P09471 | binding response (% of control), % at 10 µM | Multiplexed bead flow cytometry, RGS4-Galphao binding; actives lie on both sides | AID 1415 | actives 0.33% (n = 220,000); in the data active = binding response below about 49% or above about 150%; inactive = in between;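 note: fluorescent Galphao activated with aluminum fluoride binding bead-coupled RGS4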
GSH bead fluor = compound fluoresces at 488/530 nm on GSH beads. actives 0.25% (n = 190,000). fluorescence (KMESF) at 10 µM. AID 1776. GSH beads flow cytometry, compound fluorescence 488/530 nm; hits give high values; in the data active = fluorescence above about 89;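 note: glutathione beads carrying GST-tagged Bcl family fusion proteins plus one bare bead set; values are compound well signal with DMSO vehicle wells as background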
An asterisk follows results filed as active; ? = inconclusive; nt = not tested or not shown. Shown are actives, neighbours in structure and some others; about 1.2% of the full set was active somewhere.

SMILES	RGS16-Gao HTS	RGS7-Gao reg	Avidin bead fluor	RGS8-Gao	RGS4-Gao reg	GSH bead fluor
N#CCC(=O)Nc1ccccc1C(=O)O	131	108	7	108	110	264*
COC(=O)CCNS(=O)(=O)c1ccc2ccccc2c1	76	130	66*	90	106	6
CCc1nnc(NC(=O)CSc2nnc(CCc3nc4ccccc4[nH]3)n2C)s1	103	99	7	99	99	286*
CCC1CCC(NC(=O)Nc2cccc(OC)c2)CC1 (stereo not given)	91	89	9	96	93	51
CCOc1ccc(NC(=S)Nc2ccc(OCC)cc2)cc1	108	101	12	104	101	14
N#Cc1cccc(NC(=O)CC2CCCCC2)c1	116	108	9	107	112	260*
Nc1cc(=O)[nH]c(SCc2ccc(Cl)cc2)n1	104	110	50*	103	105	19
CN(C)C(=O)C12CCC(C)(C(=O)C1Br)C2(C)C (stereo not given)	95	?	11	95	88	nt
Cc1c(-c2n[nH]c(=S)n2-c2ccc(C(F)(F)F)cc2)nnn1-c1ccccc1	103	101	3	97	101	9
Cc1cccc2sc(NC(=O)C3CCCO3)nc12 (stereo not given)	105	99	33	102	101	25
CC(Oc1ccc(Cl)cc1Cl)c1nc(-c2ccc(NC(=O)c3ccccn3)cc2)no1 (stereo not given)	99	104	7	102	104	108*
COc1ccc(/C(N)=N/OC(=O)c2ccc3c(c2)OCO3)cc1	105	133	48*	103	111	10
Cc1nc2ccccc2c(=O)n1/N=C/c1ccccc1	94	99	9	101	99	37
O=C(Nc1cccc2ncccc12)c1cccc(F)c1	97	93	12	96	88	7
CS(=O)(=O)N(Cc1ccccc1)c1ccc(C(=O)NCCSCc2ccco2)cc1	103	96	6	100	92	88*
N#Cc1ccc(Cl)cc1NC(=O)COC(=O)[C@H](CCC(N)=O)NC(=O)c1ccc(F)cc1	104	100	11	104	105	21
COc1ccccc1N1CCN(C(=O)CN(c2ccc(C)c(C)c2)S(C)(=O)=O)CC1	115	101	6	107	103	268*
COc1ccc2c(c1)C=C(CN1CCN(C3CCCC3)C(CCO)C1)CO2 (stereo not given)	100	?	8	101	100	11
CCOC(=O)CCC(=O)NCc1ccc2c(c1)cc(C)n2C	178	125	53*	104	127	15
CN(C)C(=O)c1nc(C#N)c(N(C)C)o1	98	98	7	97	97	257*
CC(=O)Nc1ccc(NC(=O)COc2cccc3c2OC(C)(C)C3)cc1	97	111	58*	99	99	7
CCOC(=O)Cc1cnc(NC(=O)NC(C(=O)OCC)(c2ccccc2)C(F)(F)F)s1 (stereo not given)	98	100	13	96	99	25
CN1C(=CC=C2C=C(I)C(=O)C(I)=C2)C(C)(C)c2ccccc21	98	?	20	97	102	nt
O=C(/C=C/c1ccccc1)OCCCN=C1NS(=O)(=O)c2ccccc21	99	97	6	101	101	20
COCC(=O)N(C)C1(c2nnnn2CCOC(=O)Nc2ccc(Cl)cc2)CCCCC1	103	?	10	104	99	12
SMILES	RGS16-Gao HTS	RGS7-Gao reg	Avidin bead fluor	RGS8-Gao	RGS4-Gao reg	GSH bead fluor
Cc1cc(SCC(=O)c2ccc(O)c(O)c2)n2nc(C)c(-c3ccccc3)c2n1	79	?	4	84	81	nt
COCCCn1c(SCC(=O)Nc2ccc(C(C)=O)cc2)nc2ccccc2c1=O	92	99	7	100	94	259*
COc1ccc(C2C(C(=O)NCc3ccccn3)CCC(=O)N2c2cc(OC)c(OC)c(OC)c2)cc1 (stereo not given)	100	100	8	99	100	27
O=C(N/N=C/C1CC2C=CC1C2)c1ccccc1O (stereo not given)	96	?	7	101	98	nt
CSCCC(NC(N)=O)C(=O)Nc1ccc(F)c(Cl)c1 (stereo not given)	89	?	nt	92	87	nt
O=C(OCc1nnc(-c2ccccc2)o1)c1cccnc1Cl	100	100	9	101	104	13
CCCc1cc(=O)[nH]c(SCC(=O)Nc2ccc(OC(F)F)cc2)n1	103	103	7	103	103	260*
COC(=O)c1ccc(Nc2nc(C)cc(C)n2)cc1	100	102	42	99	97	14
O=C(/C=C/c1cccc([N+](=O)[O-])c1)NCCN1CCOCC1	105	98	20	100	100	20
Brc1ccccc1-c1nnc(CSc2nnc3sc4ccccc4n23)o1	103	99	8	102	100	257*
Cc1cc2occ(CC(=O)O)c2cc1C	95	98	7	101	97	234*
O=C(O)c1ccccc1S(=O)(=O)NCC(O)COC1CCCCC1 (stereo not given)	102	100	15	102	101	30
Cc1nn(C(C)C(=O)O)c(=O)c2ccccc12 (stereo not given)	67	95	5	90	94	8
O=C(COc1cc(F)ccc1[N+](=O)[O-])NCCCc1ccccc1	103	100	5	101	99	16
O=c1c(-c2ccnn2-c2ccccc2F)cnc2n1CCS2	97	102	7	101	101	249*
CC1CCCC(NC(=O)COC(=O)[C@@H](NC(=O)c2ccco2)C(C)C)C1C (stereo not given in full)	99	100	5	102	103	20
Cn1c(=O)[nH]c(NC2CCCCC2)c(N=O)c1=O	127	101	5	112	105	15
CCOC(=O)/C(C#N)=C(C)/C=C1\Sc2ccccc2N1CC	97	131	70*	93	106	8
CCCC(=O)Nc1ccc(C(=O)NCc2ccccc2Cl)cc1	87	95	4	100	99	137*
CCOC(=O)c1c(-c2ccccc2)oc2ccc(O)c(CN(C)C)c12	100	98	11	100	96	25
CCCn1nnc(NC(=O)c2cc3ccccc3o2)n1	102	101	13	100	100	26
O=[N+]([O-])c1ccc(/C=N/Nc2nc(N3CCOCC3)nc(N3CCOCC3)n2)cc1	105	99	10	101	102	24
